Here are results for 14 compounds from PubChem BioAssay (Tox21).

“And” between values parts separate entries of the source, which are not always exact repeats. Equal values may be shown once. A number with no mark means an inactive call. Results filed as inconclusive are left out. The source made the active and inactive calls. Unless noted, calls follow the shape of the dose curve; as a rule, active = well fitted curve in the direction sought with a large enough effect in the repeat runs; inconclusive = weak or mixed curves; inactive = no such curve, though single readings can be large; an effect the other way counts as inactive or inconclusive.

The nature of assay [1]: qHTS assay to test for compound auto fluorescence at 535 nm (green) in HEK293 cells (AID 720680). For orientation: qHTS replaces the single test concentration by a dilution series.
A short description of assay [2]: qHTS assay to test for compound auto fluorescence at 460 nm (blue) in HEK293 cell free culture (AID 720681). The method in brief:
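Blue fluorescence (Ex 405/Em 460 nm, triamterene-equivalent) was read immediately after pin transfer of compound or DMSO into medium (DMEM, 10% FBS) without cells.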

A short description of assay [3]: qHTS assay to test for compound auto fluorescence at 535 nm (green) in HEK293 cell free culture (AID 720682). The method in brief:
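Steps: dispense DMEM/10% FBS into empty wells; pin in compound or DMSO; measure fluorescence at 485/535 nm. Values are fluorescein equivalents.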

Assay [4] is described as follows: qHTS assay to test for compound auto fluorescence at 590 nm (red) in HEK293 cell free culture (AID 720683). The method in brief: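 Red-channel autofluorescence of compounds in culture medium (DMEM, 10% FBS), no cells, measured at 540/590 nm. Rose Bengal sodium is the reference fluorophore for equivalence.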
Assay [5] in a line: qHTS assay to test for compound auto fluorescence at 590 nm (red) in HepG2 cell free culture (AID 720684). The method in brief: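 Cell-free; medium MEM + 10% FBS; compound or DMSO added by pintool; read Ex 540/Em 590 nm; Rose Bengal sodium as red reference fluorophore.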
Assay [6] can be described thus: qHTS assay to test for compound auto fluorescence at 460 nm (blue) in HepG2 cell free culture (AID 720685). In short, it runs like this:
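Cell-free plates of MEM plus 10% FBS received 23 nL compound or DMSO vehicle; blue-channel (405/460 nm) intensity scored against triamterene as reference fluorophore.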

A short description of assay [7]: qHTS assay to test for compound auto fluorescence at 535 nm (green) in HepG2 cell free culture (AID 720686).
The nature of assay [8]: qHTS assay to test for compound auto fluorescence at 460 nm (blue) in HepG2 cells (AID 720687). The method in brief:
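Blue-channel autofluorescence (Ex/Em 405/460 nm, triamterene-equivalent) was measured after 1 hr compound exposure at 37 C, 5% CO2. Cells were HepG2, plated overnight at 37 C in MEM plus 10% FBS.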

Assay [9] is described as follows: qHTS assay to identify small molecule antagonists of the glucocorticoid receptor (GR) signaling pathway - cell viability counter screen (AID 720693). Also: nearly all actives have a fitted effect of over 55% in size.
Assay [10] in a line: qHTS assay for identifying genotoxic compounds that show differential cytotoxicity against isogenic chicken DT40 cell lines with known DNA damage response pathways - wild type cell line (AID 743012). Also: nearly all actives have a fitted effect of over 60% in size. Also: potency is read from the fitted curve at half-maximal effect. The method in brief: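 Viability of DNA repair-proficient chicken DT40 cells was assessed by CellTiter-Glo luminescence following 40 h compound exposure at 37 C/5% CO2.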
Assay [11] is described as follows: qHTS assay for identifying genotoxic compounds that show differential cytotoxicity against isogenic chicken DT40 cell lines with known DNA damage response pathways - Rev3 mutant cell line (AID 743014). Also: nearly all actives have a fitted effect of over 55% in size. Also: potency is read from the fitted curve at half-maximal effect.
Assay [12] is described as follows: qHTS assay for identifying genotoxic compounds that show differential cytotoxicity against isogenic chicken DT40 cell lines with known DNA damage response pathways - Rad54/Ku70 mutant cell line (AID 743015). Also: nearly all actives have a fitted effect of over 60% in size. Also: potency is read from the fitted curve at half-maximal effect.
Assay [13] can be described thus: qHTS assay to identify small molecule antagonists of the androgen receptor (AR) signaling pathway - cell viability counter screen (AID 743033; also: nearly all actives have a fitted effect of over 45% in size).
The nature of assay [14]: qHTS assay to identify small molecule antagonists of the thyroid receptor (TR) signaling pathway - cell viability counter screen (AID 743064). Also: nearly all actives have a fitted effect of over 50% in size. Also: potency is read from the fitted curve at half-maximal effect. The method in brief: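 Plate GH3.TRE-Luc cells; incubate 4 h at 37 °C; add compound, then T3 to 1 nM final; incubate 23.5 h; add CellTiter-Fluor; incubate 30 min at 37 °C, 5% CO2; read fluorescence.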
Assay [15] in a line: qHTS assay to identify small molecule antagonists of the androgen receptor (AR) signaling pathway using the MDA cell line - cell viability counter screen (AID 743041; also: nearly all actives have a fitted effect of over 45% in size; also: potency is read from the fitted curve at half-maximal effect). The method in brief: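 Viability read by CellTiter-Fluor fluorescence in the same wells as the antagonist screen, added after 15.5 h of a 16 h, 37C exposure. Human breast carcinoma MDA-kb2 AR-luc cells, compounds co-dosed with agonist R1881.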

Assay [16] concerns the target Androgen receptor (Homo sapiens) (UniProt P10275). As to the kind of experiment: qHTS assay to identify small molecule agonists of the androgen receptor (AR) signaling pathway using the MDA cell line (AID 743040; also: nearly all actives have a fitted effect of over 20% in size). In short, it runs like this: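 Luciferase agonist assay: 16 h compound exposure at 37C without CO2 in MDA-kb2 AR-luc cells, whose MMTV promoter responds to both AR and GR. Luminescence measured after 30 min room-temperature incubation with ONE-Glo.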

Assay [17] shares this target. The assay is described as follows: qHTS assay to identify small molecule antagonists of the androgen receptor (AR) signaling pathway using the MDA cell line (AID 743042; also: nearly all actives have a fitted effect of over 55% in size). In short, it runs like this: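 Antagonist mode: compounds plus R1881 agonist added to MDA-kb2 AR-luc cells, incubated 16 h at 37C. Luciferase reporter luminescence quantified, with multiplexed CellTiter-Fluor readout for cell viability.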

Assay [18] concerns the target Glucocorticoid receptor (Homo sapiens) (UniProt P04150). As to the kind of experiment: qHTS assay to identify small molecule antagonists of the glucocorticoid receptor (GR) signaling pathway (AID 720692; active = well fitted inhibition curve with a large enough effect in the signal ratio in the repeat runs, not every such curve was filed as active; the % refers to the signal ratio). The method in brief:
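In a 1536-well cell format, compounds were added 4 h after seeding GR-bla HeLa cells, together with dexamethasone at 5 nM final; reporter activity was measured by FRET-substrate fluorescence following 18 h at 37 C.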

For assay [19], the target named is Androgen receptor (Homo sapiens) (UniProt P10275). The assay is described as follows: qHTS assay to identify small molecule agonists of the androgen receptor (AR) signaling pathway (AID 743036; active = well fitted activation curve with a large enough effect in the signal ratio in the repeat runs, with a control signal flat, not every such curve was filed as active; the % refers to the signal ratio). In short, it runs like this: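 Reporter line: GeneBLAzer AR-UAS-bla-GripTite (HEK293). Steps: plate cells, 4 h rest, add compounds, 16 h at 37C, add LiveBLAzer B/G substrate, 2 h at RT, read fluorescence.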
Chain of Androgen receptor (Homo sapiens) (P10275 whole entry, looked up): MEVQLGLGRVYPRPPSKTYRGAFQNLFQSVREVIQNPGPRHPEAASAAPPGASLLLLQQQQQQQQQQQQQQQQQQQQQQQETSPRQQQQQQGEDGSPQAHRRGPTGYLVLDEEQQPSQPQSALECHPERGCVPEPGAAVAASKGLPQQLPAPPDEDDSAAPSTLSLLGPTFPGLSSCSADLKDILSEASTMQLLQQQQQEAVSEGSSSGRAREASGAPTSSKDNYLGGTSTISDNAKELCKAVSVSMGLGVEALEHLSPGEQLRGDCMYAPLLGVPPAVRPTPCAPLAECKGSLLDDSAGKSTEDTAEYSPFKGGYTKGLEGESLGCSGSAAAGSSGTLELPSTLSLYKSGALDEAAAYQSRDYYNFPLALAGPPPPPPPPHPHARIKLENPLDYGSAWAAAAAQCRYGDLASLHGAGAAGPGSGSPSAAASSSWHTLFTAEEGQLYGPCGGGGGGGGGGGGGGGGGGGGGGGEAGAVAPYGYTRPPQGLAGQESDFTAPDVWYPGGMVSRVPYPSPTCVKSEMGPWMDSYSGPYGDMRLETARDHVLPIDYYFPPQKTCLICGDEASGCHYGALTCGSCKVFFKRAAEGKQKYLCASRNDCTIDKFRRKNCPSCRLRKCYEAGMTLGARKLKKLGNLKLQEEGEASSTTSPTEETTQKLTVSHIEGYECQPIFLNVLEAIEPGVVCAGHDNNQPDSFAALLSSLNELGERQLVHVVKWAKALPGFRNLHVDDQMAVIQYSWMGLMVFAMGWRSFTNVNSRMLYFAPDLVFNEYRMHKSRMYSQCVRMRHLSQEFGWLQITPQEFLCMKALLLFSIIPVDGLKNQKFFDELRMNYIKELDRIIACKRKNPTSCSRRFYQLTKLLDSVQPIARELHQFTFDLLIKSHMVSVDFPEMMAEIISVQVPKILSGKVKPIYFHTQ

Chain of Glucocorticoid receptor (Homo sapiens) (P04150 whole entry, looked up): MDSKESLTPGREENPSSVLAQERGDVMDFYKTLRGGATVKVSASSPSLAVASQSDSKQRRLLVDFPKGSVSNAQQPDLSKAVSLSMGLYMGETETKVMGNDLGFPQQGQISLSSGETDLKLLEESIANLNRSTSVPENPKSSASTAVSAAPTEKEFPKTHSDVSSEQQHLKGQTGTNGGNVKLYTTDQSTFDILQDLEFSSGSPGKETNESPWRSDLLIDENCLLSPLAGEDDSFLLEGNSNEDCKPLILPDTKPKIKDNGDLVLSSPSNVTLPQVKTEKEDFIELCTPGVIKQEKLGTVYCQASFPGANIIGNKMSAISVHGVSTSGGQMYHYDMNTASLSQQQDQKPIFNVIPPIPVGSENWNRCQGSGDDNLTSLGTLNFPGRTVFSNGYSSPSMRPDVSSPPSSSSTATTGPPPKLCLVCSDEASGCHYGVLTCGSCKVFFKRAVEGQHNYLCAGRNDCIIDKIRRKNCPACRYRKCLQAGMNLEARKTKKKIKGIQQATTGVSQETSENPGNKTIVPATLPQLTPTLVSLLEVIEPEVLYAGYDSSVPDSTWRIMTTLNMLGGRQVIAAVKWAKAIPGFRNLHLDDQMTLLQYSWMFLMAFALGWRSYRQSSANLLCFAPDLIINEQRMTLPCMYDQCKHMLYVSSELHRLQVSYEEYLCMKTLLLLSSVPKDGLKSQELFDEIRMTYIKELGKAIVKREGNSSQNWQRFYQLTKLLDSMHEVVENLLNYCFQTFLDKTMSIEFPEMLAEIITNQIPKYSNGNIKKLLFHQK

Turning to `CCOc1ccccc1O`, the call in [1], in assay [3], in assay [4], in assay [5], in [6] and in assay [7] was inactive. Further, the call in assay [8] was inactive. The Potency result in assay [2], in [9], in assay [10], in [11], in assay [12] and in [13] was “inactive” each time. Moreover, the Potency result in [14] is “inactive”.
Take `CC1=CC(=C(c2ccc(N)cc2)c2ccc(N)cc2)C=CC1=N`: the outcome in [1], in assay [3], in assay [4], in [5], in assay [6] and in assay [7] was inactive. Also, the compound was called inactive in assay [8]. For the same compound, the Potency entry in assay [2] and in assay [9] was “inactive” throughout. Moreover, the Potency in assay [10] was 5.31 µM (active); in assay [11], 5.96 µM (active) and 3.1 µM (active); in assay [12], 5.96 µM (active); in assay [15] it was 7.5 µM (active); in assay [14], 13.3 µM (active).
With `Sc1nc(S)nc(S)n1`, the outcome in assay [1], in assay [3], in assay [4], in assay [5], in assay [6] and in [7] was inactive. The call in assay [8] was inactive. Further, the Potency entry in assay [2], in assay [9], in [11], in assay [12], in assay [13] and in assay [15] was “inactive” in each case. Moreover, the Potency result in [14] is “inactive”.
Consider `NC(=O)c1ccccc1C(N)=O`, for which the outcome in assay [1], in [3], in assay [4], in [5], in [6] and in assay [7] was inactive. For the same compound, the outcome in assay [8] and in [16] was inactive. Further, the Potency result in assay [2], in assay [9], in [10], in assay [11], in assay [12] and in [13] was “inactive” each time. The Potency entry in [15], in [17] and in assay [14] was “inactive” in each case.
`CC(C)NC(=O)c1ccccc1N`: the compound was called inactive in [1], in assay [3], in assay [4], in [5], in [6] and in assay [7]. Besides, in assay [8], the result was inactive. Moreover, the Potency result in assay [2], in [9], in [11], in [12], in assay [13] and in assay [15] was “inactive” in each case. The Potency entry in [14] is “inactive”.
As for `OCCOc1cccc(OCCO)c1`, the outcome in assay [1], in [3], in assay [4], in [5], in assay [6] and in assay [7] was inactive. For the same compound, the outcome in assay [8] was inactive. Besides, the Potency entry in assay [2], in assay [9], in assay [10], in assay [13], in [15] and in assay [14] was “inactive” each time.
Regarding `CC(C)=CCC[C@H](C)CCO`, the outcome in assay [1], in assay [3], in assay [4], in assay [5], in assay [6] and in [7] was inactive. In assay [8], the compound was classed as inactive. For the same compound, the Potency result in [2], in [9], in assay [15] and in assay [14] was “inactive” in each case. The Potency was 54.5 µM (active) in assay [10], 48.6 µM (active) in assay [11] and 19.3 µM (active) in [12].
`Cc1ccc(NC(=O)c2ccc(CN3CCN(C)CC3)cc2)cc1Nc1nccc(-c2cccnc2)n1`: the compound was called inactive in [1], in assay [3], in assay [4], in assay [5], in [6] and in assay [7]. The compound was called inactive in assay [8] and in assay [16]. The Potency entry in assay [2], in assay [9], in assay [13] and in assay [15] was “inactive” throughout. Also, the Potency in [10] was 15 µM (active); in assay [11] it was 11.9 µM (active); in assay [12], 13.3 µM (active); in assay [14], 21.1 µM (active).
In the case of `O=c1[nH]nc(-c2ccc([N+](=O)[O-])o2)o1`, the compound was called inactive in assay [1], in assay [3], in [4], in [5], in assay [6] and in [7]. Further, the result in assay [8] was inactive. The Potency entry in assay [2], in assay [18], in [9] and in assay [13] was “inactive” each time. Moreover, the Potency in assay [11] is 19.3 µM (active).
For `O=C1C=CCCC1`, the compound was called inactive in [1], in assay [3], in assay [4], in assay [5], in assay [6] and in assay [7]. The outcome in assay [8] was inactive. In addition, the Potency entry in [2], in assay [9], in assay [10], in assay [11], in assay [12] and in [13] was “inactive” throughout. Also, the Potency result in assay [15] and in assay [14] was “inactive” in each case.
For the compound `O=C(O)c1cc(C(=O)O)c(C(=O)O)cc1C(=O)O`, the compound was classed as inactive in assay [1], in assay [3], in assay [4], in assay [5], in assay [6] and in assay [7]. The outcome in [8], in [19] and in [16] was inactive. Besides, the Potency result in assay [2], in assay [18], in assay [9], in assay [11], in [12] and in assay [13] was “inactive” throughout. Further, the Potency result in assay [15], in [17] and in assay [14] was “inactive” in each case.
As for `CCCC(=O)OCc1ccccc1`, the compound was classed as inactive in [1], in assay [3], in assay [4], in assay [5], in assay [6] and in assay [7]. In [8], the result was inactive. Further, the Potency result in assay [2], in [9], in assay [10], in assay [11], in assay [12] and in [15] was “inactive” throughout. In assay [14], the Potency entry is “inactive”.
Turning to `Cc1ccccc1CCO`, the result in [1], in assay [3], in assay [4], in [5], in assay [6] and in assay [7] was inactive. Besides, the compound was called inactive in [8]. Further, the Potency result in assay [2], in assay [9], in assay [10], in assay [11], in assay [12] and in assay [15] was “inactive” each time. The Potency result in [14] was “inactive”.
As to `C/C(=C(\CCO)SS/C(CCO)=C(\C)N(C=O)Cc1cnc(C)nc1N)N(C=O)Cc1cnc(C)nc1N`, the compound was called inactive in [1], in assay [3], in assay [4], in assay [5], in [6] and in [7]. For the same compound, the outcome in assay [8] was inactive. In addition, the Potency result in [2], in assay [18], in assay [9], in [12], in [13] and in assay [15] was “inactive” throughout. Also, the Potency entry in assay [14] was “inactive”.
